Screens (PubChem)
Sampled rows, rich in hits. Any-hit rate of the full collection: about 4.6%.
UCHL1 inh: inhibitors of human UCHL1 deubiquitinase; Ubiquitin carboxyl-terminal hydrolase isozyme L1 (Homo sapiens), P09936; purified UCHL1, Ub-rhodamine cleavage fluorescence; inhibition, % at 20 µM; 0.2% of 47,000 active; AID 1645859, 2021
USP7 inh: inhibitors of human USP7 deubiquitinase. Ubiquitin carboxyl-terminal hydrolase 7 (Homo sapiens), Q93009. purified USP7, Ub-rhodamine cleavage fluorescence. inhibition, % at 20 µM. 0.3% of 47,000 active
USP8 inh: inhibitors of human USP8 deubiquitinase. inhibition, % at 20 µM. 4.2% of 47,000 active. purified USP8, Ub-rhodamine cleavage fluorescence, 30 min. Ubiquitin carboxyl-terminal hydrolase 8 (Homo sapiens), P40818
Target sequence (P40818 whole entry, looked up): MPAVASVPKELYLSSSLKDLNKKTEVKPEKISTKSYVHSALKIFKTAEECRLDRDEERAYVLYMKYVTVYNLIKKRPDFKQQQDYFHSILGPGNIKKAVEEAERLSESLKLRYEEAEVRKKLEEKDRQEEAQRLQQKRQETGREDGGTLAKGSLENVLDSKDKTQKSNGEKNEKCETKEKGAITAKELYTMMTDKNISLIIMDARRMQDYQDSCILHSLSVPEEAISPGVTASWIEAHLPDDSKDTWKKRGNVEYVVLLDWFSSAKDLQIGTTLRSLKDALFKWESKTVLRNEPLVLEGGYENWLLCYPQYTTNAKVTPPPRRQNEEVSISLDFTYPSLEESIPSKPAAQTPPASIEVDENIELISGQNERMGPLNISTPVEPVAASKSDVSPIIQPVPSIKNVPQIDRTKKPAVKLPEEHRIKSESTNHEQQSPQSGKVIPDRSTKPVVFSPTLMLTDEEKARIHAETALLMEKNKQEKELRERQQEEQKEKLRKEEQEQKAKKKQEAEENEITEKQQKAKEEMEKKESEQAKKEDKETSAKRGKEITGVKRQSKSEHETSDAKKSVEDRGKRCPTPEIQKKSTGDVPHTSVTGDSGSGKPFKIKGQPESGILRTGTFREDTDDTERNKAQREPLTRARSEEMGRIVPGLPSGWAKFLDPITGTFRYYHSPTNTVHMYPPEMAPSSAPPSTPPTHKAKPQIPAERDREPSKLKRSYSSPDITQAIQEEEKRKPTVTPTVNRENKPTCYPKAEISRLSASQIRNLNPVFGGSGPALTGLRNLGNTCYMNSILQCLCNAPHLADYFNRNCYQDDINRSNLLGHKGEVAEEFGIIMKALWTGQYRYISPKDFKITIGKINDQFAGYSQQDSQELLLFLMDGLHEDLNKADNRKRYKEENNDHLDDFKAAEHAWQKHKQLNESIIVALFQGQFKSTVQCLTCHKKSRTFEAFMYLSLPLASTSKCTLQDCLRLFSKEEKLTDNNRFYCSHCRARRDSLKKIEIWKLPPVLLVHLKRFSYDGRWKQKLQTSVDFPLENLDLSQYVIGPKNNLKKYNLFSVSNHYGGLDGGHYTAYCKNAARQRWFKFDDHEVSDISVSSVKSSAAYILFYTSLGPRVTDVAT
USP10 block: inhibitors of human USP10 deubiquitinase. purified USP10, Ub-rhodamine fluorescence, 60 min. inhibition, % at 20 µM. 1.1% of 47,000 active. AID 1645856, 2021. Ubiquitin carboxyl-terminal hydrolase 10 (Homo sapiens), Q14694
* hit, by the source's call; . = no result shown. Cut-off read from the data, not from the text of the source: active = inhibition above about 30%; inactive = the rest.

SMILES	UCHL1 inh	USP7 inh	USP8 inh	USP10 block
CCc1nc2c(NS(=O)(=O)c3ccc(F)cc3)cccn2n1	-7	-9	-11	-9
CNc1cncc(C2CCCN2C(=O)C(C)(C)n2cncn2)n1 (stereo not given)	-2	2	0	-2
Nc1c(-c2ccsc2)cnn1-c1ccccc1	0	-6	57*	6
CN(c1ccc(Oc2ccc(C(F)(F)F)cn2)cc1)S(=O)(=O)c1ccccc1	10	15	73*	2
Cc1ccc(-n2cc(C(=O)N3CCN(c4ccccc4)CC3)nn2)cc1	0	2	40*	6
O=C(CN1CCSc2ccccc21)Nc1cccc(Cl)c1	0	6	-1	2
Cc1ccccc1NC(=O)Cn1c(=O)c2c(ncn2C2CCCC2)n(Cc2ccccc2)c1=O	1	-39	39*	7
CCOC(=O)[C@@H]1CN2CCN(C(=O)c3cccc(C#N)c3)C[C@@H]2[C@H]1c1ccccc1	2	0	11	-2
CCN(CCCNC(=O)CCc1nnc2n(CCC(C)C)c(=O)c3ccccc3n12)c1cccc(C)c1	2	-16	-3	1
COc1ccc(C(=O)C(C)OC(=O)c2cccc(S(=O)(=O)Nc3cc([N+](=O)[O-])ccc3OC)c2)c(OC)c1 (stereo not given)	6	17	20	37*
O=C(Nc1nnc(CCc2ccccc2)s1)C(=O)c1c[nH]c2ccccc12	0	7	20	10
O=C(Cn1c(COc2ccccc2)nc2ccccc21)Nc1ccc(N2CCOCC2)cc1	2	11	34*	23
O=C(Nc1ccc(F)cc1F)c1cc(-c2ccccn2)n[nH]1	5	12	52*	13
O=c1cc(-c2cncc(Br)c2)nc(-c2ccccc2)[nH]1	1	3	34*	10
COc1cccc(NC(=O)Cn2c(COc3ccccc3)nc3ccccc32)c1	1	6	15	6
COc1ccccc1CC(=O)Nc1cnc(-c2ccc(F)cc2)nc1	7	2	30*	1
Cc1cc(-c2cnc(NCc3ccc(F)cc3)nc2-c2ccco2)on1	0	1	35*	12
CC(OC(=O)c1ccc(N2CCCC2=O)cc1)C(=O)Nc1ccc2c(c1)OCCO2 (stereo not given)	-1	1	13	5
CCC(=O)NNC(=O)c1c(O)c2ccccc2n(CC)c1=O	-2	-3	51*	2
O=C(c1ccccc1)N(Cc1ccc(Cl)cc1)CC1CCCO1 (stereo not given)	-2	-11	-5	3
COc1ccc(NC(=O)Cn2cc(C(=O)c3ccccc3)c(=O)c3cc(Cl)ccc32)cc1OC	6	7	15	33*
Cc1cc(=O)[nH]c(Sc2c(-c3ccccc3)c3cc([N+](=O)[O-])ccc3[nH]c2=O)n1	3	-135	-34	15
Cc1ccc(NC(=O)CNC(=O)c2cc3ccccc3o2)cc1	1	3	-7	14
Cc1cccc(C(=O)N2CCC[C@]3(C[C@@H](Oc4ccc(F)cc4)CO3)C2)n1	0	5	25	-3
O=C(Cn1c(=O)n(CCC(=O)N2CCc3ccccc3C2)c(=O)c2ccccc21)NCc1ccccc1Cl	7	-6	90*	23
SMILES	UCHL1 inh	USP7 inh	USP8 inh	USP10 block
O=C(CNC(=O)c1ccc2nc(-n3cccc3)sc2c1)NCc1ccccc1	5	.	39*	-3
COC(=O)c1cn(CC(=O)N2CCCc3ccccc32)c2ccccc12	3	4	9	0
CCOC(=O)C1CCN(C(=O)c2ccc3c(c2)NC(=O)C(CS(=O)(=O)Cc2ccccc2Cl)N3)CC1 (stereo not given)	-3	-14	49*	-12
Cc1ccc(CNC(=O)C2CCN(c3cnc(N4CCOCC4)nc3)CC2)cc1	1	0	4	-6
CCc1nnc(NC(=O)c2cn(-c3ccccc3)nc2-c2cccnc2)s1	1	4	11	-2
COc1ccc(-c2cc3c(=O)n(CC(=O)Nc4ccccc4C)ccn3n2)cc1	4	13	31*	29
CCOc1ccc2c(c1)c(=O)c(C(=O)c1ccccc1)cn2CC(=O)Nc1ccc(Cl)cc1	6	30	93*	47*
COc1ccc(-c2c[nH]n3c(=O)c(CCO)c(C)nc23)cc1OC	0	4	1	3
CNC(=O)C1CN(C(=O)Cc2ccccc2C)CC12CCCC2 (stereo not given)	1	-3	-4	-1
COc1ccc(NC(=O)CCc2nc3sc4c(c3c(=O)[nH]2)CCCCC4)cc1	-6	0	32*	10
O=C(NC1CC1)c1cc(-c2ccco2)nc2onc(-c3ccccc3)c12	1	-11	1	-7
CS(=O)(=O)N1CCN2C[C@H]1C(=O)NC[C@H]1O[C@@H](CC(=O)N[C@H]3C[C@@H](C2=O)N(Cc2ccc(C(F)(F)F)cc2)C3)[C@H](O)[C@@H]1O	0	-4	4	1
COC(=O)c1ccccc1NC(=O)COC(=O)CCc1ccccc1	6	10	35*	8
O=C1CC(c2ccco2)Cc2nc(N3CCc4ccccc4C3)ncc21 (stereo not given)	5	0	3	6
c1coc(-c2cc3nc(NCc4ccc5c(c4)OCO5)ccn3n2)c1	0	11	58*	-5
CCn1c(=O)c(C(=O)NCc2cccnc2)c(O)c2ccccc21	2	.	3	1
Cn1ccc2ccn(CC(=O)Nc3cccc(Cl)c3)c(=O)c21	1	.	1	1
Cc1cnc(NC(=O)c2cc3c(C)nn(Cc4ccccc4Cl)c3s2)s1	4	-26	56*	13
CC(=O)N1C[C@H](c2ccccc2)[C@H]2CN(C(=O)c3cccc(=O)[nH]3)CC[C@H]21	1	1	0	0
Cc1cc(C(Nc2ccccn2)c2ccc(Cl)cc2)c(NC(=O)c2ccco2)s1 (stereo not given)	1	6	35*	-4
CCOC(=O)c1cc(=O)c2ccc(OCC(=O)Nc3ccc4c(c3)OCCO4)cc2o1	5	2	65*	7
Cc1ccccc1NC(=O)C(Sc1ccc(NC(=O)c2ccccc2C(=O)O)cc1)c1ccccc1 (stereo not given)	-1	-7	-38	12
Cc1ccccc1NC(=O)CNc1nc(Nc2ccccc2)nc(Nc2ccccc2)n1	1	3	34*	0
C=C1O[C@](CO)(n2cnc3c(N)ncnc32)[C@@H](O)[C@H]1O	-3	-4	-1	-5
O=C(Nc1ccccc1F)C1Cc2ccccc2N1C(=O)c1ccccc1 (stereo not given)	-4	-4	-6	-6
SMILES	UCHL1 inh	USP7 inh	USP8 inh	USP10 block
O=C(Cc1ccccc1)NC1CC(=O)N(Cc2ccccc2)C1 (stereo not given)	-3	-2	-1	0
Cc1ccc2c(c1)c(=O)c(C(=O)c1ccccc1)cn2CC(=O)Nc1ccc(C)c(Cl)c1	5	18	59*	15
Cc1ccc(C)c(Cn2cnc3c(nnn3-c3cccc(F)c3)c2=O)c1	3	25	54*	16
Nc1nc(SCc2ccc([N+](=O)[O-])cc2)[nH]c(=O)c1NC(=O)c1ccco1	2	13	39*	24
O=C(NCCc1ccccc1F)c1ccc(N2C(=O)CCS2(=O)=O)cc1	0	1	12	6
COc1cc2c(cc1OC)-c1cc(Nc3ccc(Br)cc3)nc(=O)n1CC2	-3	7	8	43*
